Assay results as given in the supplement of paper PMC6555819.

What was measured:
Assay in all cases: PBM binding z-score (relative to random genomic background probes); higher = stronger binding; sequences stand for … in GC…GCGATTGACAGCGTAGAATGAAGG
[1] = system: PPARg:RXRa DBDmut IVT, anti-RXR (DBD mutation: RXRa K156A/R161A, NR concentration 270 nM, RXRa partner concentration 90 nM)
Method in brief: (§1)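 Antibodies against each partner of ligand-free nuclear receptor dimers (one per run) detected binding on custom Agilent 4×180K protein-binding microarrays after 1 h incubation. The double-stranded probes had 34-nt variable regions carrying direct-repeat seeds, single-nucleotide variants, half-site ablations and random human genomic background sequences. Binding z-scores, from regression-normalized fluorescence, use the random background probes as reference.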

[2] = system: PPARg:RXRa IVT, anti-PPARg (NR concentration 270 nM, RXRa partner concentration 90 nM)
Method in brief: as §1

[3] = system: PPARg DBDmut:RXRa IVT, anti-PPARg (DBD mutation: PPARg1 K132A/R137A, NR concentration 270 nM, RXRa partner concentration 90 nM)
Method in brief: as §1

[4] = system: PPARg DBDmut IVT, anti-PPARg (DBD mutation: PPARg1 K132A/R137A, NR concentration 270 nM)
Method in brief: as §1

[5] = system: PPARg homodimer (NR concentration 180 nM)
Method in brief: as §1

[6] = system: PXR:RXRa (NR concentration 270 nM, RXRa partner concentration 90 nM)
Method in brief: as §1

[7] = system: PXR homodimer (NR concentration 270 nM)
Method in brief: as §1

[8] = system: RARa:RXR (NR concentration 270 nM, RXRa partner concentration 90 nM)
Method in brief: as §1

[9] = system: RARa homodimer (NR concentration 270 nM)
Method in brief: as §1

[10] = system: RARb:RXRa (NR concentration 270 nM, RXRa partner concentration 90 nM)
Method in brief: as §1

[11] = system: RARb homodimer (NR concentration 270 nM)
Method in brief: as §1

[12] = system: RARg:RXRa (NR concentration 270 nM, RXRa partner concentration 90 nM)
Method in brief: as §1

[13] = system: RARg homodimer (NR concentration 270 nM)
Method in brief: as §1

[14] = system: RXRa DBDmut IVT, anti-RXR (DBD mutation: RXRa K156A/R161A, NR concentration 90 nM)
Method in brief: as §1

[15] = system: RXRa homodimer (NR concentration 180 nM)
Method in brief: as §1

[16] = system: THRa:RXRa (NR concentration 90 nM, RXRa partner concentration 90 nM)
Method in brief: as §1

[17] = system: THRa homodimer (NR concentration 90 nM)
Method in brief: as §1

[18] = system: VDR homodimer (NR concentration 270 nM)
Method in brief: as §1

Sequence | PBM binding z-score [1] | PBM binding z-score [2] | PBM binding z-score [3] | PBM binding z-score [4] | PBM binding z-score [5] | PBM binding z-score [6] | PBM binding z-score [7] | PBM binding z-score [8] | PBM binding z-score [9] | PBM binding z-score [10] | PBM binding z-score [11] | PBM binding z-score [12] | PBM binding z-score [13] | PBM binding z-score [14] | PBM binding z-score [15] | PBM binding z-score [16] | PBM binding z-score [17] | PBM binding z-score [18]
CAAACTAAGTCAAGGTCAAAGTCGGTTTGTGCCA | 2.53 | 3.35 | 0.787 | 0.588 | 2.93 | 4.73 | 2.29 | 4.9 | 1.46 | 4.13 | 4.04 | 4.35 | 4.17 | 2.72 | 4.85 | 4 | 3.38 | 4.09
TAGCCTAGGTCAGATCGGGCCAGTAGACGCTATA | 0.0206 | 1.03 | -0.87 | -1.34 | 0.0238 | 0.619 | -0.847 | 0.622 | -1.52 | 2.99 | 1.76 | 2.74 | 3.37 | -0.78 | 1.2 | 3.76 | -0.385 | -0.53
CAAAGTAGGTCACAGAGGTCAAAGTCCGTGCGTA | 8.54 | 8.94 | 1.99 | 2.62 | 4.88 | 6.71 | 10.8 | 7.4 | 2.67 | 5.14 | 5.68 | 7.42 | 8.01 | 3.36 | 8.08 | 4.51 | 2.42 | 6.6
GCGACTGGGGCATCAGTAGGTTACCATAACTTAA | 4.06 | 4.04 | -0.43 | -0.245 | 0.247 | 0.02 | -0.313 | 0.416 | -0.569 | 0.805 | 0.91 | 0.793 | 0.519 | 0.0645 | 0.498 | 0.632 | -0.249 | -0.583
CCTACTGGGCCAAAGGTCATTGGTTCCAATGCTC | 5.02 | 6.55 | 0.0482 | -0.387 | 2.89 | 5.41 | 2.21 | 6.04 | 0.819 | 4.51 | 4.8 | 5.8 | 4.77 | 0.919 | 6.11 | 3.37 | 0.894 | 2.85
CGAAGGAGGGCATGAGTTGATAGCAAATGCCGAT | 2.57 | 2.1 | 0.0677 | -0.445 | 0.352 | 0.02 | -0.165 | 0.152 | -0.898 | 1.53 | 0.409 | 0.997 | 1.45 | 0.567 | 0.619 | 0.292 | -0.803 | 0.969
TCATATAGGTAAGTGCTAGGTGAAAGTCCGATCT | 3.42 | 2.48 | 0.55 | 0.697 | 0.802 | 0.193 | 0.147 | 0.223 | 1.04 | 0.4 | 0.823 | 0.114 | 0.186 | 1.23 | 0.629 | 0.873 | 0.473 | 0.173
TCATATAGGCAAACAGGTGAAAGTCCGTAAGTTA | 2.62 | 1.42 | 0.461 | 0.241 | 0.782 | 0.517 | 0.177 | 0.939 | 0.994 | 0.119 | 0.521 | 0.00145 | 0.112 | 1.26 | 0.527 | 0.197 | 0.185 | 0.251
CGTCCAAGGTCAAGGGTCAGTGAAGAGATGACGG | 3.08 | 5.28 | 0.202 | -0.0608 | 5 | 5.97 | 1.43 | 8.23 | 1.5 | 5.81 | 5.05 | 7.4 | 7.41 | 3.29 | 8.75 | 4.58 | 2.82 | 3.3
GCAGACAGGTGAGACGCAGGTAACTCAGGGTGGC | 0.0725 | 0.0836 | -0.435 | -0.858 | -0.513 | -0.282 | -0.385 | 0.154 | -0.0204 | 0.422 | -0.0826 | 0.237 | 0.034 | -0.867 | 0.28 | 0.763 | -0.588 | -0.464
AGAATGAGGTTATTAAGATCAGGGCATTGCGGTC | 3.64 | 2.96 | 0.978 | -0.0431 | 1.27 | 1.83 | 1.83 | 1.79 | 0.408 | 1.75 | 1.67 | 1.47 | 1.12 | 2.13 | 2.02 | 2.61 | 1.18 | 1.74
TCTTGTAGATCAGCAGGTAAAGAAAGCTGGCCAA | 1.27 | 0.386 | -0.0476 | -0.531 | -0.175 | -0.0594 | -0.358 | 0.111 | 0.0298 | -0.482 | -0.48 | -0.342 | -0.709 | 0.623 | 0.124 | -0.108 | -0.515 | -0.431
CCTACTGGGCCGTCAGGTCATTGATATCAACGTT | 1.17 | 2.14 | -0.782 | -0.667 | 0.741 | 1.33 | 0.502 | 1.53 | 0.0542 | 1.66 | 2.18 | 1.33 | 1.37 | 0.28 | 1.11 | 3.18 | 3.49 | 1.16
AGAATGAGGTTATACGTAGATCAGTGAAGAAAGT | 3.57 | 2.11 | 1.37 | 1.44 | 0.559 | 1.15 | 0.463 | 1.56 | 0.81 | 1.39 | 0.6 | 1.71 | 1.14 | 1.92 | 2.12 | 1.99 | 0.44 | 0.703
CCAGACAGATGAGAAGGTAACTCAGCCTCGATTA | 0.125 | -0.374 | 0.361 | -0.388 | 1.08 | -0.297 | 0.323 | -0.00624 | 1.43 | -0.0941 | -0.0918 | 0.0576 | 0.416 | 0.092 | 0.0859 | 0.0683 | 0.259 | 0.296
GATAGCAGGCCATTTGGGTCACTCAATGACGGGC | 3.66 | 3.5 | -0.0916 | -0.698 | -0.0574 | 0.523 | 0.0979 | 0.747 | -0.472 | 1.55 | 1.92 | 1.22 | 1.5 | 0.215 | 0.841 | 1.87 | 0.437 | 0.542
AATACAGGGTCCCTAGGCCAGAGTAGGTACGAAT | -0.243 | 0.245 | -0.698 | -1.31 | -0.659 | -0.49 | -0.525 | -0.409 | 0.104 | 0.138 | -0.162 | 0.119 | 0.25 | -0.442 | 0.211 | 0.106 | -0.229 | 0.0969
CCTGCAAGGTCAATGGTCAGCTAAAGCAGCTCGC | 2.93 | 2.76 | -0.252 | -1.15 | 2.72 | 3.78 | 0.469 | 4.56 | 0.759 | 5.01 | 3.65 | 5.83 | 5.9 | 3.75 | 5.35 | 3.77 | 1.8 | 2.45
CCTGCTAGGTCCATGGTCAGCTAAAGCAGCTCGC | -0.414 | -0.603 | -1.47 | -1.26 | -0.704 | -0.449 | -1 | -0.64 | -1.05 | 0.441 | 0.248 | -0.442 | -0.195 | 1.19 | -0.603 | -0.287 | -0.629 | 0.0229
CCTAGTTGGTCAAGAGGTCACACACCGGATATGA | 2.07 | 4.43 | 0.763 | 0.00136 | 3.36 | 4.96 | 1.63 | 5.63 | 1.6 | 4.83 | 5.08 | 6.18 | 5.31 | 1.37 | 6.37 | 4.15 | 2.75 | 3.07
TAGCCTAGGTCATTGGGCCAGTATCGTACGCATC | 2.91 | 3.95 | 0.593 | -0.521 | 1.11 | 1.68 | -0.331 | 2.39 | 0.0894 | 3.85 | 2.91 | 3.85 | 4 | 1.73 | 2.84 | 2.87 | 1.01 | 1.43
GATACAGGGTCAGCTAGAGGACAGAGTATGGAAA | 1.12 | 2.33 | 0.573 | 0.147 | 2.5 | 3.17 | 0.27 | 4.99 | 0.599 | 4.34 | 3.71 | 6.86 | 4.97 | 1.16 | 4.03 | 3.79 | 1.05 | 0.873
CCTACTGGGCCATTCAGAGGTCATTGACCATATG | 4.24 | 4.24 | 0.0159 | 0.229 | 2.02 | 4.93 | 2.23 | 4.52 | 0.388 | 3.17 | 4.16 | 4.57 | 3.23 | 0.945 | 3.98 | 3.28 | 1.45 | 3.34
CAAGCTAGGTCACCGGAAGGTCAAAGTCCGCATG | 4.7 | 5.3 | 0.445 | 0.749 | 9.68 | 6.22 | 2.44 | 7.91 | 3.45 | 5.53 | 5.19 | 8.48 | 7.81 | 1.93 | 6.91 | 4.5 | 2.79 | 3.87
AATATAGGGTCATCGTAGGCCAGAGTACGCACAG | 4.87 | 5.42 | 1.96 | 1.99 | 2.4 | 4.98 | 0.973 | 5.35 | 1.7 | 4.58 | 3.83 | 5.9 | 5.5 | 3.83 | 6.83 | 4.67 | 2.3 | 3.76
CTCGAAAGGTCGTGCTCAGGTAAGTATACCAAAC | 0.999 | 1.78 | 0.44 | -0.41 | 1.63 | 3.24 | 0.482 | 3.73 | 0.0606 | 3.99 | 2.92 | 4.8 | 4.35 | 2.12 | 5.15 | 3.62 | 0.655 | 1.17
